# Laboratory results published in PubChem BioAssay (NCI).
# Compounds without any hit were thinned out: in the full panel of roughly 83,000, 20% have a hit.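 The endpoint reported here, percent growth, reads 100 for growth as untreated, 0 for no net growth and -100 for all cells dead.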 A number with no mark means an inactive call. The source made the active and inactive calls.
# Tested on: MDA-MB-435 melanoma
# Assay: NCI-60 one-dose screen, 48 h (100 = growth as untreated, 0 = no growth, -100 = all killed)
# Details: 10 µM
# Experimental: Growth inhibition of the MDA-MB-435 human Melanoma tumor cell line is measured as a screen for anti-cancer activity. Cells are grown in 96 well plates and exposed to the test compound for 48 hours. Compounds are tested at a single concentration, which is 10^-5 M for most compounds. The reported endpoint is percent growth (GI% or GIPRCNT), where numbers from 0 - 100% represent growth inhibition, and numbers from -100% - 0 represent cell death. For example, a value of 40 represents 60% growth inhibition. A value of 0 means no net growth occurred over the course of the experiment. A value of -40 indicates 40% of cells at the beginning of the experiment died by the end of the experiment. A value of -100 means all cells are dead at the end of the experiment.
# NCI-60 Human Tumor Cell Lines Screen was performed using the standard one-dose NCI protocol, which is described in more detail at https://dtp.cancer.gov/discovery_development/nci-60/default.htm.
# Compounds with GIPRCNT values below 10 were considered active. Activity score was based on GIPRCNT using the following formula: […]
# Score is 0 for GIPRCNT values of 100 or above, 50 for GIPRCNT values of 0, and 100 for GIPRCNT values of -100.
row,Compound,growth
1,O=C(N/N=C/c1ccc(Cl)cc1)c1ccccc1Nc1cccc(C(F)(F)F)c1,53%
2,CS(=O)(=O)c1nccc(-c2c(-c3ccc(OCCc4ccccc4)cc3)nc3sccn23)n1,96%
3,OCC1OC2C(NC(=S)N2c2ccccc2)C(O)C1O (stereo not given),98.3%
4,O=C1/C=C/[C@@H](O)[C@@H]2C[C@@H](O)C[C@H]2/C=C/CCC[C@@H](C(F)(F)F)O1,93.5%
5,CCCCCCCCCCOC(c1ccccc1)c1ccccc1,99%
6,CCCCCCCCCCCC[n+]1c(C)cc(N)c2ccccc21,-6.75% (active)
7,O=C(N/N=C/c1ccc([N+](=O)[O-])cc1)c1ccccc1Nc1cccc(C(F)(F)F)c1,103%
8,COc1ccc(/C(C#N)=C/c2ccccc2OC)cc1,-19.4% (active)
9,C=CCNCCN1C(=O)c2ccc3c4c(ccc(c24)C1=O)C(=O)N(CCNCC=C)C3=O,-85.2% (active)
10,COc1cc2cc(Oc3ccc(NC(=O)Nc4ccc(Cl)c(Cl)c4)cc3)c(C)nc2cc1OC,12.3%
11,Nc1ncnc2c1ncn2C1(CO)OCC(O)C(O)C1O (stereo not given),107%
12,CCn1cc(CNc2ccc(C(=O)Nc3ccc4ccccc4c3)cc2)c(C)n1,25.6%
13,C#CCOc1c(OC)cc(C(=O)/C(C)=C/c2cccc(N=[N+]=[N-])c2)cc1OC,-19% (active)
14,Cc1ccc(Cl)cc1NC(=O)CCl,83.1%
15,CCOC(=O)CSc1nc(-c2cc(OC)ccc2OC)cc(-c2ccc(OC)cc2)c1C#N,86.6%
16,COC1=CC(=O)OC(c2ccc(OC)cc2)C1 (stereo not given),114%
17,CCCC1(CN2c3ccccc3Sc3ccc(Cl)cc32)CCN(CC)C1 (stereo not given),-94.7% (active)
18,COc1ccc(-c2cc(-c3ccc(Cl)cc3)nc(SCCCC(=O)NO)n2)cc1OC,19.6%
19,O=C1c2ccccc2C(=O)c2c1ccc1c(=O)n(-c3ccccc3C(F)(F)F)nnc21,-89.5% (active)
20,CCOC(=O)c1cocc1C(=O)O,106%

row,Compound,growth
1,Nc1nc(-c2ccc(Cl)cc2)cc(-c2cc3ccccc3oc2=O)n1,104%
2,O=C1c2c(c3c4ccccc4n(CCCCCCN4CCOCC4)c3c3[nH]c4ccccc4c23)C(=O)N1O,56.4%
3,Fc1ccc(C(c2ccc(F)cc2)C(Cl)Cl)cc1,107%
4,C=C1CCC2(C#N)[C@H]3[C@H](CC[C@@H]2C)[C@@H](C)C[C@@H](CC(C)(C)NC(=O)CN2CCC2=O)[C@H]13 (stereo not given in full),57.9%
5,O=C(CCCSc1nc(-c2ccccc2)cc(-c2ccc(Cl)cc2)n1)NO,21.9%
6,C[C@@H](O)[C@H]1C(=O)N2C(C(=O)O)=C(SCCN=CN)C[C@H]12,-9.18% (active)
7,COc1cc(/C=C2\CCCC3=C2NC(N)=NC3c2cc(OC)c(OC)c(OC)c2)cc(OC)c1OC (stereo not given),-17.9% (active)
8,O=C(CSc1nccc(Nc2cccc3ccccc23)n1)c1ccc(Cl)cc1,101%
9,COc1cc(Cc2cc(-c3ccccc3)n[nH]c2=O)cc(OC)c1OC,11%
10,N#Cc1cnn(C(=O)c2nn(-c3ccc(Cl)cc3)cc2O)c1N,19.1%
11,COc1ccc(-c2cc(-c3ccc(OC)c(OC)c3)nc(SCCCC(=O)NO)n2)cc1,1.23% (active)
12,COc1ccc(/C=C/c2nnc(/C=C/c3ccc(OC)c(OC)c3)o2)cc1OC,10.4%
13,CN1CCc2c(sc3nc4n(-c5ccc(Cl)cc5)c(=O)[nH]n4c(=O)c23)C1,103%
14,CCNc1nc(C(F)(F)F)nc2c1sc(=S)n2-c1ccccc1,113%
15,O=c1[nH]c(=O)n(C2C[C@H](O)[C@@H](CO)O2)cc1C(F)(F)F (stereo not given in full),102%
16,Cc1ccc(-n2c(C)nn3c(=O)c4c5c(sc4nc23)CN(C)CC5)cc1,102%
17,CN(C)CCN(Cc1ccccc1)c1ccc2ccccc2n1,94.4%
18,NS(=O)(=O)c1ccc(N2N=C(c3ccccc3)CCC2=O)cc1,97.3%
19,N#Cc1c(-c2ccc(Cl)cc2)csc1NC(=O)Nc1ccc(Cl)c(C(F)(F)F)c1,26%
20,COc1cc2c(cc1NC(=O)C(F)(F)F)-c1ccc(NC(=O)C(F)(F)F)cc1C2,99.6%
